Assay outcomes: PubChem BioAssay, National Center for Advancing Translational Sciences (NCATS)
The list is not random: actives were taken first. Their share in the collection is about 9.4%.
Rab9 prom act: activators of Rab9 promoter; Potency, µM (titrated, usually from 9.22 µM), usual class: activators; Huh7 Rab9 promoter-luciferase reporter, luminescence, 24 h; AID 485297; actives 2.8% (n = 320,000); further: nearly all actives have a fitted effect of over 60% in size
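Using Huh7 cells stably transfected with Rab9 promoter–luciferase, compounds were incubated 24 h at 37 °C, 5% CO2; luciferase luminescence was read 10 min after reagent addition.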
FLuc counter: inhibits or activates purified firefly luciferase, miR-21 counter-screen | purified FLuc, Km substrates, luminescence inhibition | Potency, µM (top dose mostly 57.5 µM), hits mostly inhibitors | actives 6.9% (n = 360,000); further: nearly all actives have a fitted effect of over 55% in size
Target sequence (P08659 whole entry, looked up): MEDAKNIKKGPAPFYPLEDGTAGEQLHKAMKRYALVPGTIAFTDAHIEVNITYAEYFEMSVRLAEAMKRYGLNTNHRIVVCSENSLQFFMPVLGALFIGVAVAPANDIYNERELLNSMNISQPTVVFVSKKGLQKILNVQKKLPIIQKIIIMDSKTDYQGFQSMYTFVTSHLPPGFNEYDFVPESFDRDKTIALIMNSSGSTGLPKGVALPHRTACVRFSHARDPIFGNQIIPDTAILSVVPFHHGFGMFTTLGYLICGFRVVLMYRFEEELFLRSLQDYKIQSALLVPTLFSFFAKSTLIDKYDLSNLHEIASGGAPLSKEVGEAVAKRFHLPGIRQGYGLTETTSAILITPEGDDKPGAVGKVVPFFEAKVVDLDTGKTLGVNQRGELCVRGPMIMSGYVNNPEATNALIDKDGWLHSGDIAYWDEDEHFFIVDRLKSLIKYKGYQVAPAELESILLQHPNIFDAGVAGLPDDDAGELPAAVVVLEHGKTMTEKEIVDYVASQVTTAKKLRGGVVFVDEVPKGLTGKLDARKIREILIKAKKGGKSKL
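Purified P. pyralis luciferase, 10 nM final, with Km-level 10 uM D-luciferin and 10 uM ATP in 50 mM Tris acetate pH 7.5, 10 mM Mg acetate, 0.01% Tween-20, 0.05% BSA; 6-point qHTS titration about 60 µM downward; luminescence read.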
SMN2 splice up: SMN2 splice variant enhancement; HEK293 SMN2-luciferase splicing reporter, luminescence, 30-36 h; Potency, µM (top dose mostly 46.1 µM), hits mostly activators; actives 2.8% (n = 210,000); AID 1458; further: nearly all actives have a fitted effect of over 55% in size
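qHTS luciferase splicing reporter: luminescence rises when SMN2 exon 7 is included in transfected HEK293 cells. Compound exposure lasted 30-36 h at 37C, with 4.5 mM final sodium butyrate as control, followed by a ONE-Glo read.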
NPC1 promoter act: activates the NPC1 promoter; Huh7 NPC1 promoter luciferase reporter, 24 h; Potency, µM (doses to about 9.22 µM), usual class: activators; actives 2.4% (n = 320,000); further: nearly all actives have a fitted effect of over 60% in size
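Luminescence read-out of NPC1 promoter-driven luciferase in stably transfected Huh7 cells; compounds delivered in DMSO and left 24 h at 37C, 5% CO2, qHTS titration format.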
ELG1 repair inh: ELG1-dependent DNA repair inhibition | HEK293T ELG1-luciferase reporter, luminescence, 16 h; DNA damage induced by 5-fluorouridine | Potency, µM (top dose mostly 46.1 µM), usual class: inhibitors | actives 2.3% (n = 330,000) | AID 504467; further: nearly all actives have a fitted effect of over 55% in size
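Luminescence from the luciferase reporter, measured 30 min after ONE-Glo reagent at room temperature, was the read-out. Beforehand, 2,000 cells per well were exposed for 16 hr at 37 °C to 5-fluorouridine together with compound or vehicle.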
ELG1 genotoxic: induces genotoxicity in HEK293T cells with luciferase-tagged ELG1; HEK293T ELG1-luciferase reporter, luminescence, 16 h; Potency, µM (series often up to 46 µM), most hits filed as activators; actives 1.3% (n = 330,000); further: nearly all actives have a fitted effect of over 60% in size
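DMSO vehicle served as control against compound-treated ELG1-luciferase HEK293T cells; exposure lasted 16 hr at 37 °C and 5% CO2, followed by ONE-Glo luminescence detection after 30 min.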
Hits are given with their value; i = inactive; ? = inconclusive; nt = no result given; [ ] = remark or other dose. The call rests on the fitted dose curve; in most records, active means well fitted curve in the direction sought with a large enough effect; inconclusive means small, poorly fitted or top-dose-only effect, or another doubt; inactive means no such curve, though single readings can be large; an effect the other way counts as inactive or inconclusive.

SMILES	Rab9 prom act	FLuc counter	SMN2 splice up	NPC1 promoter act	ELG1 repair inh	ELG1 genotoxic
COc1ccc(C(=O)/C=C/c2cn(CC(O)CN3CCCCCC3)c3ccccc23)cc1OC (stereo not given)	nt	?	i	nt	nt	nt
CCCC(=O)Nc1nc2ccc(C(=O)OCC)cc2s1	?	?	17.8µM	0.631µM	?	10.3µM
COc1ccc(C(=O)Nc2cccc(/C=C(\CCC(=O)O)c3nc4ccccc4s3)c2)cc1	?	9.5µM	nt	3.2µM	?	i
CCCn1nnc(NC(=O)c2cccc(Cl)c2)n1	i	i	?	i	?	i
CC(C)c1ccc(OCC(=O)N2CCCCCC2)c(Br)c1	2.82µM	21.3µM	i	?	?	?
Nc1n[nH]c(N)c1N=Nc1ccccc1F	i	?	nt	i	?	i
COc1cc(Cl)c(C)cc1NC(=O)CSCc1nc(-c2ccc(OC)c(OC)c2)no1	nt	i	nt	nt	nt	nt
C=C(C)CN=C1NN=C(c2cc(C)n(-c3ccc(C)cc3)c2C)CS1	?	8.5µM	?	?	i	i
COc1ccc(OC)c(/C=C/C(=O)OCC(=O)Nc2ccc(Cl)c(S(=O)(=O)N(C)C)c2)c1	i	?	i	i	i	i
CCn1c(SCC(=O)Nc2nc(-c3ccccc3)cs2)nc2c1c(=O)n(C)c(=O)n2C	i	i	i	i	i	?
O=Cc1ccc(Oc2cnccn2)cc1	i	i	i	i	i	i
O=C(N/N=C/C(Cl)=C\c1ccccc1)c1ccco1	2.51µM	4.78µM	nt	2.51µM	?	?
CC1CCCC2(C1)NC(=S)c1c(sc3c1CCCC3)N2 (stereo not given)	i	24µM	i	i	?	i
Cc1ccccc1-c1ccc(C(=O)NCc2ccccc2)o1	i	27µM	i	i	?	i
CCCN(CC1CC1)C(=O)CSc1nnc(-c2cc(-c3cccs3)nc3ccccc23)o1	i	i	i	i	9.2µM	i
CCN(CC)CC(C)CNC(=O)c1cc(-c2ccc(Br)s2)nc2ccccc12 (stereo not given)	nt	i	i	nt	nt	nt
NC(=S)N=Nc1c(O)n(CCCl)c2ccc(Br)cc12	i	i	nt	i	14.6µM	i
CS(=O)(=O)c1ccc(/C=N\NC(N)=S)cc1	nt	nt	i[9.22 µM]	nt	nt	nt
O=C(CCCOc1ccccc1)N1CCN(S(=O)(=O)c2ccccc2)CC1	i	nt	nt	i	i	i
N=c1c2c(n(Cc3ccc(Br)cc3)c3c1CCC3)CCCC2	i	i	i	i	i	i
N#Cc1nc(COc2cccc(Cl)c2)oc1NCCc1ccccc1	nt	i	i	nt	nt	nt
Cc1ccc(Nc2c3c(nc4nncn24)CCC3)cc1C	nt	i	i	nt	nt	nt
CCOc1ccccc1NC(=O)c1ccc2c(c1)C(=O)N(CC1CCCO1)C2=O (stereo not given)	i	i	nt	i	i	i
CN(C)S(=O)(=O)Nc1ccc(-c2cn3ccsc3n2)cc1	nt	26.9µM	nt	nt	nt	nt
CCc1ccc(Nc2n[n+](-c3ccccc3)c(/C=C/c3ccccc3)s2)cc1	i	12µM	nt	i	?	i
SMILES	Rab9 prom act	FLuc counter	SMN2 splice up	NPC1 promoter act	ELG1 repair inh	ELG1 genotoxic
CCCOc1ccc(-c2cc(C(F)(F)F)c(C#N)c(SCCC(=O)O)n2)cc1	nt	?	i	nt	nt	nt
Cc1ccc(C)c(N2C(=O)N(Cc3cc(=O)n4ccccc4n3)c3ccccc3S2(=O)=O)c1	nt	i	nt	nt	nt	nt
Cc1cc(C(=O)NCCc2ccccc2)ccc1[N+](=O)[O-]	4µM	13µM	11µM	2.2µM	?	?
COc1ccc(-c2cc(C(C)=O)c(C)n2CCC(=O)Nc2ccc(C)c(Cl)c2)cc1	nt	i	nt	nt	nt	nt
O=C(O)c1cccc(NC(=O)c2ccc3c(c2)C(=O)N(C2CCCCC2)C3=O)c1	1µM	0.19µM	nt	1.6µM	i	?
COc1cccc(NC(=O)NCc2ccccc2F)c1	?	17µM	i	i	?	?
CCN(CC)S(=O)(=O)c1cc(C(=O)Nc2cc(Cl)ccc2N2CCN(C)CC2)ccc1Cl	i	i	i	i	18µM	i
Cc1cccc(C(=O)NCCc2ccccc2)c1	1.3µM	11µM	nt	1.4µM	?	4.6µM
COc1ccccc1CNC(=O)COC(=O)C12CC3CC(CC(O)(C3)C1)C2	i	i	nt	i	i	i
Cc1ccc(/C=N\NC(=O)/C(=C\Nc2nccc(C)n2)NC(=O)c2ccccc2)cc1	i	15.1µM	nt	i	i	i
COc1cccc2c1cc1c(=O)n(CC(=O)N3CCN(c4cccc(C)c4)C(C)C3)nc(C)n12 (stereo not given)	nt	i	i	nt	nt	nt
COc1ccc(CC(=O)Nc2oc(-c3ccccc3)c(-c3ccccc3)c2C#N)cc1OC	i	i	i	i	23µM	i
COc1cccc(C(=O)Nc2cccc(-c3ccc(N4CCOCC4)nn3)c2)c1OC	1.1µM	0.38µM	nt	3.5µM	i	i
CCCC(=O)Nc1nnc(-c2ccc3c(c2)OCCO3)o1	i	15.1µM	?	i	?	i
O=C(NCCc1ccc(F)cc1)C(=O)NCC(c1cccs1)S(=O)(=O)c1ccc(F)cc1 (stereo not given)	nt	i	nt	nt	nt	nt
CC(C)c1ccc(NC(=O)c2snc3ccc(Cl)cc23)cc1	2.2µM	7.6µM	14µM	2.5µM	?	?
Cc1cc2nc(-c3ccccc3)cc(=O)n2[nH]1	?	6.7µM	nt	?	?	i
